We go through 40 sequences from the supplement of paper PMC10338343.

± gives the standard deviation.

This assay has as its system MILI (PIWIL2) piRISC loaded with piRNA #1 (26 nt). As to the kind of experiment: pre-steady-state target cleavage rate (min^-1); guide: piRNA #1 5'p-UGAGGUAGUAGGUUGUAUAGUAUCCA; MIWI and MILI are mouse PIWI proteins and EfPiwi is from a freshwater sponge; tags in brackets are library labels; higher = faster piRNA-guided slicing of the target. As to conditions: auxiliary factor: 500 nM mouse GTSF1. The procedure, abridged:
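A transcribed, DNA-blocked target RNA library (0.1 nM) and 1 nM active affinity-purified piRISC bearing one synthetic guide were incubated in HEPES–potassium acetate buffer at 33 °C for 0–8 or 0–960 min, either with or without 500 nM GTSF1 partner protein. Uncleaved targets were sequenced, normalised to depth and to weakly complementary targets, and pooled over three trials, with k3 capped at 0.0001 min^-1. The pre-steady-state cleavage rate was derived with a burst-and-steady-state fit.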
With GGAGACCAUACUAUAGAACCUACUACGUCA, the “pre-steady-state target cleavage rate” value came out at 0.0697 ± 0.013.

Regarding GGAGACGAUAAUAUACAACCUACUACCUCA, the “pre-steady-state target cleavage rate” value was 0.172 ± 0.011. In the case of GGAGACGAUACUAUAGAACCAACUACCUCA, the “pre-steady-state target cleavage rate” value is 0.00326 ± 0.0028.

On to GGAGACCAUUGAAUACAACCUACUACCUCA, for which the “pre-steady-state target cleavage rate” value turned out to be 0.0121 ± 0.0038. Turning to GGAGACGAUAACUAUACAACCUACUACCUCA, the “pre-steady-state target cleavage rate” value was 0.116 ± 0.0099. Next, GGAGAGGAUACUAUAGCAACCUACUACCUCA: 0.129 ± 0.012; GGAGAGGAUACUAUACAACCUACUACCGCA: 0.0764 ± 0.015. With GGAGACCUUACUCUACAACCUACUACCUCA, the “pre-steady-state target cleavage rate” value is 0.202 ± 0.02. As to GGAGACCUUACUAUACAUCCUACUACCACA, the “pre-steady-state target cleavage rate” value was determined as 0.246 ± 0.02. Turning to GGAGACGUUACUAUACUACCUACUACCUCA, the “pre-steady-state target cleavage rate” value was determined as 0.169 ± 0.011. As to GGAGAGGAUACUAUACAACCUACUAUCUCA, the “pre-steady-state target cleavage rate” value was 0.131 ± 0.012. Consider GGAGACGAUACUAUACAAGCUACUAGCUCA, for which the “pre-steady-state target cleavage rate” value came out at 0.0998 ± 0.024. Regarding GGAGUGGAGACUAUACAACCUACUACCUCA, the “pre-steady-state target cleavage rate” value stood at 0.212 ± 0.029. In the case of GGAGACGAUACUAUACAACGUACUACCUCA it was 0.0266 ± 0.0047; in that of GGAGAGGUUACUAUACAACCUACAACCUCA, 0.0663 ± 0.015. As for GGAGAGGAUACUAUACAUCCAACUACCUCA, the “pre-steady-state target cleavage rate” value turned out to be 0.0065 ± 0.0019. Consider GGAGACCUUACAAUACAACCUACUACCUCA, for which the “pre-steady-state target cleavage rate” value was 0.146 ± 0.019. For the sequence GGAGUCGUUACUAUACAACCUACUACCUCA, the “pre-steady-state target cleavage rate” value was 0.158 ± 0.011.

For the sequence GGAGACCAUAUAUACAACCUACUACCUCA, the “pre-steady-state target cleavage rate” value was determined as 0.05 ± 0.0081.

In the case of “GGAGAGGAUACUAUACAACCUACUACCUCA [g2:g25:cont:t1A]”, the “pre-steady-state target cleavage rate” value was 0.206 ± 0.017.

Regarding GGAGACCAUACUAUACAACCUACCACCUCA, the “pre-steady-state target cleavage rate” value turned out to be 0.0975 ± 0.015. With GGAGAGGAAACUAUUCAACCUACUACCUCA, the “pre-steady-state target cleavage rate” value was found to be 0.172 ± 0.021. In the case of GGAGAGGAUACUUUACAACCUUCUACCUCA, the “pre-steady-state target cleavage rate” value is 0.00789 ± 0.002. For the sequence GGAGACGAUACUUACAACCUACUACCUCA, the “pre-steady-state target cleavage rate” value came to 0.114 ± 0.01. For the sequence GGAGUGGAAACUAUACAUCCUACUACCUCA, the “pre-steady-state target cleavage rate” value amounted to 0.275 ± 0.024. In the case of GGAGUGGAUACUAUACAACCAUACUACCUCA it was 0.00751 ± 0.003; in that of “GGAGUGGAUACUAUACAACCUACUACCUCU [g2:g26:cont:t1U]”, 0.231 ± 0.019; in that of GGAGUGGAUACUUAUACAACCUACUACCUCA, 0.133 ± 0.0093. Next, GGAGACGAUACUAUACAAACCUACUACCUCA: 0.00373 ± 0.0026; GGAGACCUAACUAUACAACCUACUAUCUCA: 0.0721 ± 0.017. For the sequence GGAGACGAUACUAUACAACCUACUACGUGA, the “pre-steady-state target cleavage rate” value was 0.0822 ± 0.021.

As to GGAGACCUUACUAUACAACCUACUACCUGA, the “pre-steady-state target cleavage rate” value came out at 0.117 ± 0.016. Regarding GGAGAGUAUACUAUACAACCUACUACCUCA, the “pre-steady-state target cleavage rate” value turned out to be 0.184 ± 0.011. In the case of GGAGUGGAAACUAUACAACCUAGUACCUCA it was 0.055 ± 0.021. Regarding GGAGUGGAUACUAAACAACGUACUACCUCA, the “pre-steady-state target cleavage rate” value came to 0.0219 ± 0.0031. As to GGAGUGGAUACUAUACAACCUACUACCAGA, the “pre-steady-state target cleavage rate” value came to 0.034 ± 0.0071. Consider GGAGACCAUACAUAUACAACCUACUACCUCA, for which the “pre-steady-state target cleavage rate” value amounted to 0.101 ± 0.013. “GGAGAGGAUACUAUACAACCUACUACCUCU [g2:g25:cont:t1U]”: the “pre-steady-state target cleavage rate” value stood at 0.238 ± 0.025. GGAGUGGAAAGUAUACAACCUACUACCUCA: the “pre-steady-state target cleavage rate” value turned out to be 0.118 ± 0.0086. GGAGAGGAUACUAUACAACCUACUACGAGA: the “pre-steady-state target cleavage rate” value amounted to 0.00764 ± 0.0034.
